For 35 molecules, inhibition results are on record in ChEMBL document CHEMBL3433997, “St. Jude Leishmania screening dataset” (2016).

Values joined by “and” are separate entries in the source; they are usually repeats but may differ in a detail not shown here. Equal entries are not always repeated.

Common to all, as to format: functional
In assay [1] the target is Solute carrier family 2, facilitated glucose transporter member 1 (Homo sapiens) (UniProt P11166). The assay can be described thus: ST_JUDE_LEISH: Cytotoxicity at 2uM final concentration against transgenic Leishmania Mexicana promastigotes LmGLUT1 that are glucose transport deficient and complemented with the human glucose transporter GLUT1. Activity is measured by DNA content using SYBR green in vitro.

Assay [2] deals with Hexose transporter 1 (Plasmodium falciparum) (UniProt O97467). The assay can be described thus: ST_JUDE_LEISH: Cytotoxicity at 2uM final concentration against transgenic Leishmania Mexicana promastigotes LmPfHT that are glucose transport deficient and complemented with the Plasmodium falciparum hexose transporter. Activity is measured by DNA content using SYBR green in vitro.

Assay [3] has as its target Glucose transporter (Leishmania mexicana) (UniProt O61059). The assay can be described thus: ST_JUDE_LEISH: Cytotoxicity at 2uM final concentration against transgenic Leishmania Mexicana promastigotes LmGT2 that are glucose transport deficient and complemented with the L. Mexicana glucose transporter 2. Activity is measured by DNA content using SYBR green in vitro.

Sequence of Solute carrier family 2, facilitated glucose transporter member 1 (Homo sapiens) (P11166 whole entry): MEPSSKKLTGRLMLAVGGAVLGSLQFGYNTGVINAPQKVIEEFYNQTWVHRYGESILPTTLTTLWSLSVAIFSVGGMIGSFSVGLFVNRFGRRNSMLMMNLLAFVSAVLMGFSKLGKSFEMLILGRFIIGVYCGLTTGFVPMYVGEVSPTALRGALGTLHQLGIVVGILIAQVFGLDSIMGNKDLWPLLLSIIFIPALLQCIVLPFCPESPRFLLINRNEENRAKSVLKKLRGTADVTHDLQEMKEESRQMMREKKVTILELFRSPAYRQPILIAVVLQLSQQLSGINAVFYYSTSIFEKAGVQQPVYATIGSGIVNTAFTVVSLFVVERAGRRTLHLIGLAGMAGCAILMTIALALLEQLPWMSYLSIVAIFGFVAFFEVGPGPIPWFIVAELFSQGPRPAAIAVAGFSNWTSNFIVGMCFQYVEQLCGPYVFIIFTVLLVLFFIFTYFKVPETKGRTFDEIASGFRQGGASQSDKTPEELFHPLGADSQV

For the molecule `COc1ccc2nc(C)cc(Nc3ccc(Oc4ccc(Cl)c5ccccc45)c(Cl)c3)c2c1`, the inhibition was 12.8% in assay [1], 10.2% in assay [2] and 5.43% in assay [3].
Taken in the same sequence, the figures for `CCC(C)NC(=O)Nc1ccc(-c2cccc(-c3nc4cc(C(F)(F)F)ccc4[nH]3)c2)cc1` (stereo not given) were 9.64%, 8.86% and 4.56%.
Taken in the same sequence, the figures for `Cc1cc(-c2ccc(O)c(CNC3CCCCC3)c2)cnc1N` were 0.43%, 10.3% and 0.95%.
Taken in the same sequence, the figures for `COc1ccccc1CCCN1C(=O)C(c2ccccc2)(c2ccccc2)N=C1N` were 4.43%, 0.97% and 1.36%.
For `CN1CCCN(c2ccnc3cc4c(cc23)N(C(=O)c2ccc(Cl)cc2Cl)CC4)CC1`, the results for the inhibition in assay [1], in assay [2] and in assay [3] were -0.4%, 2.07% and 0.94%, respectively.
Taken in the same sequence, the figures for `O=C(Nc1cccc(-c2cccc(F)c2)c1)C1CCN(Cc2ccc(O)cc2)CC1` were 2.54%, 2.14% and 2.19%.
With `O=C(Nc1ccc2nccc(N3CCN4CCC[C@H]4C3)c2c1)c1ccc(Cl)c(Cl)c1`, the inhibition in assay [1] was 1.13%; in assay [2], 1.72%; in assay [3], -1.03%.
Taken in the same sequence, the figures for `CS(=O)(=O)Cc1ccc(Nc2nccc(-c3c(-c4cccc(NC(=O)c5c(F)cccc5F)c4)nn4ncccc34)n2)cc1` were 12%, 8.45% and 2.78%.
Taken in the same sequence, the figures for `COC(=O)C1=CNC=C(C(=O)OC)C1c1ccc(Cl)c([N+](=O)[O-])c1` were 10.8%, 8.44% and 6.42%.
Taken in the same sequence, the figures for `CN1CCC(NCc2cccc(-c3cccc(-c4nc5cc(C(F)(F)F)ccc5[nH]4)c3)c2)CC1` were 2.34%, 0.79% and 1.42%.
As to `Cc1cc(F)ccc1-c1nc(NCCCN2CCCC2=O)nc2c1ccc(=O)n2-c1c(F)cccc1F`, the inhibition in assay [1] is 15.4%; in assay [2] it was 12.9%; in assay [3], 11.1%.
Taken in the same sequence, the figures for `CC1CN(c2cnn(Cc3cccc(NC(=O)Nc4ccc(F)cc4[N+](=O)[O-])c3)c(=O)c2Cl)CC(C)N1` (stereo not given) were -2.05%, 1.66% and -0.22%.
Taken in the same sequence, the figures for `O=C(Cc1cccc(Cl)c1)Nc1cccc(-c2c[nH]c3nc(Nc4cccc(O)c4)ncc23)c1` were 0.33%, 0.22% and -0.68%.
Taken in the same sequence, the figures for `CN1CCN(c2ccc(-c3cccc(NC(=O)c4cccc([N+](=O)[O-])c4)c3)nn2)CC1` were 3.29%, 1.6% and 1.84%.
In the case of `O=C(NC1CC1)c1cnc(N2CCCC(c3ccccc3)C2)c(Cl)c1` (stereo not given), the figures for the inhibition in assay [1], in assay [2] and in assay [3] were 0.97%, -0.31% and -4.58%, respectively.
`COc1cc(Cc2cnc(N)nc2N)ccc1OCc1cccc(Oc2ccccc2)c1`: the inhibition was found to be 2.15% in assay [1], 1.48% in assay [2] and 0.19% in assay [3].
Taken in the same sequence, the figures for `COc1cc(OC)c(OC)cc1CN1CCC2(CC1)CN(Cc1ccc(Cl)c(Cl)c1)C(=O)O2` were 10.3%, 9.41% and 8.16%.
Taken in the same sequence, the figures for `CCn1c(SCC(=O)Nc2cc(C(F)(F)F)ccc2Cl)nc2ccccc2c1=O` were 1.69%, 3.62% and 4.32%.
Taken in the same sequence, the figures for `CCCNC(=O)c1cncc(-c2ccc(CNC3Cc4ccccc4C3)cc2)c1` were 0%, 0.51% and -1.1%.
With `CC(C)Oc1ccc(N2CCN(CCCCNC(=O)c3ccc(NC(=O)c4ccc(Cl)cc4)cc3)CC2)c(OC(C)C)c1`, the inhibition in assay [1] came to 1.62%; in assay [2] it was 2.05%; in assay [3] it was 1.44%.
On to `NC(=O)c1cccc(C(=O)Nc2cccc(-c3cccc(-c4nc5ccccc5[nH]4)c3)c2)c1`, for which the inhibition in assay [1] stood at 5.87%; in assay [2] it was 5.18%; in assay [3], 4.03%.
Taken in the same sequence, the figures for `CC(=O)c1cccc(NC(=O)NC2CCN(CCCCCNC(=O)/C=C/c3ccc(Cl)c(Cl)c3)CC2)c1` were 1.56%, 2.6% and 5.52%.
Taken in the same sequence, the figures for `CCC(C)(C)c1ccc(OCC(O)CN2CCCCC2)c(C(C)(C)CC)c1` (stereo not given) were 14.6%, 15.2% and 13.2%.
In the case of `N#Cc1ccc(CNCCCCCCNCc2ccc(C#N)c3ccccc23)c2ccccc12`, the inhibition came out at 2.15% in assay [1], 1.12% in assay [2] and 2.53% in assay [3].
Taken in the same sequence, the figures for `Cn1cncc1CCN(Cc1ccc(-c2ccc(C(F)(F)F)cc2)cc1)C(=O)Cn1c(CCc2cccc(F)c2F)cc(=O)c2cccnc21` were 1.83%, 2.38% and -0.14%.
Taken in the same sequence, the figures for `O=C(/C=C/c1ccc(Cl)c(Cl)c1)NCCCCCN1CCC(NC(=O)Nc2ccc(F)cc2F)CC1` were 1.35%, 2.88% and 1.33%.
Taken in the same sequence, the figures for `Cc1ccc(-c2ccc3c(c2)C=C(C(=O)NC2CCN(CCNC(=O)c4cccc(C(F)(F)F)c4)CC2)CCC3)cc1` were 5.7%, 7.43% and 7.77%.
Consider `CCNc1cc(C(=O)N[C@@H](Cc2ccc(Cl)cc2)[C@H](O)CNC2CCCCC2)cc(N2CCCCS2(=O)=O)c1`, for which the inhibition in assay [1] was found to be 0.89%; in assay [2] it was 1.36%; in assay [3], 1.39%.
Taken in the same sequence, the figures for `Nc1nc(N)c2c(CCc3ccc(Cl)c(Cl)c3)cccc2n1` were 10.7%, 11.2% and 8.14%.
Taken in the same sequence, the figures for `O=C(Nc1ccc(F)c([N+](=O)[O-])c1)Nc1cc(C(F)(F)F)ccc1Cl` were 0.18%, 7.68% and 1.2%.
Taken in the same sequence, the figures for `CN1CCN(CC(=O)Nc2ccc(-c3csc(-c4nc5ccccc5[nH]4)c3)cc2)CC1` were -0.59%, 0.35% and -2.28%.
With `COc1ccccc1NC(=O)NC1CCN(CCCCCNC(=O)/C=C/c2ccc(Cl)c(Cl)c2)CC1`, the inhibition in assay [1] came to 1.87%; in assay [2] it was 2.75%; in assay [3], 2.7%.
With `Cc1[nH]c(C)c(-c2ccc(Oc3ccc(OC(F)(F)F)cc3)cc2)c(=O)c1Br`, the inhibition is -1.24% and 1.98% in assay [1]; -1.18% and 1.4% in assay [2]; -2.31% and 2.01% in assay [3].
`CN1CCN(c2ccnc3ccc(NC(=O)Nc4ccc5c(c4)CCCC5=O)cc23)CC1`: the inhibition in assay [1] is 0.37%; in assay [2] it was 1.11%; in assay [3], 1.66%.
Taken in the same sequence, the figures for `c1ccc(Oc2ccc(Nc3nc(NCCc4c[nH]cn4)nc(NC4CCCC4)n3)cc2)cc1` were 5.3%, 5.86% and 6.19%.

As a reminder, the inhibition is the drop in the measured response relative to a control, in per cent.
